Compound activity from PubChem BioAssay.
Most compounds without a hit are left out; they make up all but 2% or so of the library.
DAGLB inhibitor: blocks human DAGLB lipase activity; HEK293T DAGLB membrane lysate, EnzChek fluorogenic substrate; 0.059% of 340,000 active; AID 504411; Q8NCG7; inhibition, % at 5.17 µM; in the data active = inhibition above about 34%;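 also: 0% = enzyme with vehicle and 100% = wells lacking enzyme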
Neddylation inh: blocks human cullin neddylation. TR-FRET cullin neddylation, biochemical. inhibition, % at 25 µM. 0.58% of 360,000 active. AID 651699; in the data active = inhibition above about 36%
Target sequence (P61081 whole entry, looked up): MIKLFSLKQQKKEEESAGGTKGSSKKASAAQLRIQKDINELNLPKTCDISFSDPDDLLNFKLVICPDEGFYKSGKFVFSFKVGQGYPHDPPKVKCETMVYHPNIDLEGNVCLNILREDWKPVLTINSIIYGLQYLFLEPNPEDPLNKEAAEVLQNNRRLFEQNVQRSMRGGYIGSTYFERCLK
Target sequence (Q13564 whole entry, looked up): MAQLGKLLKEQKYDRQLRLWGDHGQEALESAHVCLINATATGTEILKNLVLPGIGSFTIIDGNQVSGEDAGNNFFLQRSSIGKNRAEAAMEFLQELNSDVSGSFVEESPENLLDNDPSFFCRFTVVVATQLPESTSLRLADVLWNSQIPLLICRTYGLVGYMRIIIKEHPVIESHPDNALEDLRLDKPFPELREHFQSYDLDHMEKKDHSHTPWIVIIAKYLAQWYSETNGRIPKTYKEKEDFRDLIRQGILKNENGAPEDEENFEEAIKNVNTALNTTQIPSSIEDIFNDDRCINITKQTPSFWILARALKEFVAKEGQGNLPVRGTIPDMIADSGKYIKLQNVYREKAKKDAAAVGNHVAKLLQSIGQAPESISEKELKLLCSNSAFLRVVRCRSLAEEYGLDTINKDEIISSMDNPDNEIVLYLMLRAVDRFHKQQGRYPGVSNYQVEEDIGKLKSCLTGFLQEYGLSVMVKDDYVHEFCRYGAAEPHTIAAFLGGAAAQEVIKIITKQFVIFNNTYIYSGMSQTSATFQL
ARNT-TACC3 inh: disruptors of human ARNT/TACC3 interaction | Q9Y6A5 | AlphaScreen His-ARNT PAS-B/GST-TACC3 binding, luminescence; TACC3 fragment carries E629A point mutation | inhibition, % at 9.99 µM | 0.66% of 390,000 active | AID 623870;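 active = mean inhibition of replicates at least 50% and at least half of replicates each reaching 50%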;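 also: 0% = complete ARNT plus TACC3 wells and 100% = ARNT alone without TACC3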
HGIII-sPLA2 inh: Blocks human group III sPLA2 activity | QFRET BODIPY PC-A2 liposome hydrolysis, fluorescence | inhibition, % at 12.2 µM | Q9NZ20 | 0.56% of 370,000 active;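 active = inhibition above mean plus 3 SD of compounds lying within the high and low control bounds, cut at about 19% in these data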;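 also: 0% = median of test compound wells and 100% = no enzyme DMSO wells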
NadD inh: NadD (S. aureus) enzyme inhibition; inhibition, % at 20 µM; purified NadD enzyme, colorimetric absorbance read-out; 0.78% of 360,000 active; AID 602399; in the data active = inhibition above about 26%
hGIII sPLA2 conf: human GIII-sPLA2 inhibition, confirmation; shares compounds with HGIII-sPLA2 inh; recombinant hGIII-sPLA2, BODIPY PC-A2 QFRET fluorescence; inhibition, % at 12.2 µM; 34% of 2,000 active;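 active = mean inhibition across triplicates above the hit cutoff set in the earlier primary screen, cut at about 19% in these data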;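 also: 0% = enzyme with DMSO and 100% = DMSO wells lacking enzyme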
535nm interf: counter-screen for HGIII-sPLA2 inhibitors: 535nm fluorescence interference. AID 743282. 8.5% of 2,000 active. shares compounds with HGIII-sPLA2 inh. inhibition, % at 12.2 µM. BODIPY FL product fluorescence interference, QFRET;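 active = average inhibition above the solvent-only control mean plus 3 SD, cut at about 6% in these data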;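 also: 0% = DMSO with substrate plus product and 100% = DMSO with substrate alone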
The depositor's hits bear a star.

How did COc1ccc(NC(=O)/C=C/c2ccc(Br)o2)cn1 do in these assays?
DAGLB inhibitor: 0.4; Neddylation inh: -6.7; ARNT-TACC3 inh: -2.9; HGIII-sPLA2 inh: -4.2; NadD inh: 8.3

Results for Oc1c(Cl)cc(Cl)cc1/C=N/NC(=S)NC1CC2C=CC1C2 (configuration not stated) ?
DAGLB inhibitor: 33.8; ARNT-TACC3 inh: -1.1; HGIII-sPLA2 inh: 44.7*; NadD inh: 15.9; hGIII sPLA2 conf: 60.7*; 535nm interf: 14.2*

Results for CCn1c(SCC(=O)NC(C)C)nnc1-c1cccs1 ?
DAGLB inhibitor: 2.0; Neddylation inh: 5.1; ARNT-TACC3 inh: 0.5; HGIII-sPLA2 inh: 2.0; NadD inh: -5.0

What do the screens show for `S=C(Nc1ccccc1)Nc1nc2ccccc2n1CCOc1ccccc1`?
DAGLB inhibitor: 0.1; Neddylation inh: -279.7; ARNT-TACC3 inh: -1.8; HGIII-sPLA2 inh: 21.3*; NadD inh: 5.4; hGIII sPLA2 conf: 25.4*; 535nm interf: 0.2

What do the screens show for `O=C(CN1C(=O)NC2(CCCCC2)C1=O)Nc1cc(C(F)(F)F)ccc1N1CCCC1`?
DAGLB inhibitor: -0.3; Neddylation inh: -2.4; ARNT-TACC3 inh: 19.2; HGIII-sPLA2 inh: 1.4; NadD inh: -0.6

Results for Cc1ccc(OCCN2CCN(C)CC2)c([N+](=O)[O-])c1 ?
DAGLB inhibitor: -1.4; Neddylation inh: -9.1; ARNT-TACC3 inh: -11.3; HGIII-sPLA2 inh: 22.2*; NadD inh: 1.0; hGIII sPLA2 conf: -1.0; 535nm interf: -5.3

Results for C[C@@H]1CCCCO[C@@H](CN(C)Cc2ccc(Cl)c(Cl)c2)[C@@H](C)CN([C@@H](C)CO)C(=O)c2cc(NS(=O)(=O)c3ccccc3)ccc2O1 ?
ARNT-TACC3 inh: 8.8

How did CCCCCn1c(=NC(=O)c2cccnc2)c(C#N)cc2c(=O)n3cccc(C)c3nc21 do in these assays?
DAGLB inhibitor: 4.0; ARNT-TACC3 inh: 4.6; HGIII-sPLA2 inh: 19.7*; NadD inh: 5.0; hGIII sPLA2 conf: 0.5; 535nm interf: -4.2

What do the screens show for `C[C@H]1CN([C@@H](C)CO)C(=O)c2cc(-c3ccncc3)cnc2O[C@@H]1CN(C)S(=O)(=O)c1ccc(F)cc1`?
ARNT-TACC3 inh: -8.5

Results for COc1cccc(C=NNC(=S)NC2CC3CCC2C3)c1O (configuration not stated) ?
HGIII-sPLA2 inh: 26.4*; hGIII sPLA2 conf: 31.4*; 535nm interf: 7.8*

How did Cc1ccccc1S(=O)(=O)N1C[C@@H](O)COC[C@H]2O[C@H](CC(=O)NCCc3ccccc3)CC[C@@H]21 do in these assays?
ARNT-TACC3 inh: 7.7

How did COc1ccc(CN(C)C[C@H]2OCCCC[C@H](C)Oc3ccc(NC(=O)NC(C)C)cc3C(=O)N([C@H](C)CO)C[C@@H]2C)cc1 do in these assays?
ARNT-TACC3 inh: 27.3

Results for COc1cccc(/C=N/n2c(-c3cc(C)[nH]n3)n[nH]c2=S)c1 ?
DAGLB inhibitor: 0.0; Neddylation inh: -5.1; ARNT-TACC3 inh: 2.2; HGIII-sPLA2 inh: 19.4*; NadD inh: 4.0; hGIII sPLA2 conf: 22.5*; 535nm interf: 0.9

Results for Cc1ccc(-c2ccc3nnc(SCC(N)=O)n3n2)cc1 ?
DAGLB inhibitor: 0.9; ARNT-TACC3 inh: 4.6; HGIII-sPLA2 inh: 2.4; NadD inh: -5.0

What do the screens show for `CCN(CC)CCNC(=S)Nc1ccc(Cl)cc1`?
DAGLB inhibitor: 2.3; Neddylation inh: 0.3; ARNT-TACC3 inh: -2.1; HGIII-sPLA2 inh: 21.2*; NadD inh: -1.2; hGIII sPLA2 conf: 13.4; 535nm interf: -6.8

What do the screens show for `CCCN1[C@@H]2c3ccc(-c4ccccc4F)c(=O)n3C[C@@H]2[C@@H](CO)[C@@H]1C(=O)N1CCCCC1`?
ARNT-TACC3 inh: -6.5

What do the screens show for `NC(c1csc(NC(=O)c2cccc(OC(F)(F)F)c2)n1)c1ccccc1Cl` (configuration not stated)?
Neddylation inh: 14.9; HGIII-sPLA2 inh: 36.9*; NadD inh: 5.8; hGIII sPLA2 conf: 24.7*; 535nm interf: 0.0

Results for Nc1[nH]c(C(=O)c2ccccc2)c(-c2ccccc2C(F)(F)F)c1C(=O)c1cccs1 ?
Neddylation inh: 12.9; HGIII-sPLA2 inh: 19.8*; NadD inh: 12.6; hGIII sPLA2 conf: 9.9; 535nm interf: -5.9

What do the screens show for `O=[N+]([O-])C1=CC=C2C(=NC3(CCCCC3)N2O)C1=NC1CCCCC1`?
DAGLB inhibitor: 3.4; Neddylation inh: -28.3; ARNT-TACC3 inh: 10.3; HGIII-sPLA2 inh: 19.3*; NadD inh: 2.4; hGIII sPLA2 conf: 25.1*; 535nm interf: -2.7

Results for CC=Cc1ccc2n(c1=O)C[C@@H]1[C@@H](CO)[C@H](C(=O)N(C)C)N(CC3CC3)[C@H]21 (mixture of isomers) ?
ARNT-TACC3 inh: -2.6

What do the screens show for `O=C(C[C@@H]1C=C[C@H](NC(=O)c2ccccc2)[C@@H](CO)O1)NCc1ccncn1`?
ARNT-TACC3 inh: -5.2

Results for N#Cc1ccc(-c2ccc3c(c2)[C@@H]2[C@@H](CCN2Cc2ccc4c(c2)OCO4)[C@@H](CO)N3)cc1 ?
ARNT-TACC3 inh: -20.9

How did COc1ccc(CN2C[C@@H](C)[C@H](OC)CN(C)C(=O)c3cc(NC(=O)c4nc5ccccc5s4)ccc3OC[C@H]2C)cc1 do in these assays?
ARNT-TACC3 inh: 25.8

What do the screens show for `Cc1ccc(NC(=O)NNC(=O)c2cc3ccccc3cc2O)cc1`?
DAGLB inhibitor: 3.9; Neddylation inh: 31.8; ARNT-TACC3 inh: -4.0; HGIII-sPLA2 inh: 27.2*; NadD inh: 2.8; hGIII sPLA2 conf: 15.4; 535nm interf: -3.7

How did FC(F)(F)C1=Nc2cccc3cccc(c23)N1 do in these assays?
DAGLB inhibitor: 12.5; Neddylation inh: -8.1; ARNT-TACC3 inh: -0.3; HGIII-sPLA2 inh: 28.3*; NadD inh: 72.2*; hGIII sPLA2 conf: 32.1*; 535nm interf: 12.3*

What do the screens show for `CCNC(=O)Nc1ccc2c(c1)C(=O)N(C)[C@H]1CC[C@@H](CC(=O)NCC3CC3)O[C@@H]1CO2`?
ARNT-TACC3 inh: -2.1

How did CCN(CC)c1cc(C)c2cc(NC(=O)c3cccs3)ccc2n1 do in these assays?
DAGLB inhibitor: -0.8; Neddylation inh: 25.3; ARNT-TACC3 inh: 14.6; HGIII-sPLA2 inh: 8.3; NadD inh: -8.4

How did O=C(CSc1cccc[n+]1[O-])Nc1cc2c(cc1Cl)C(=O)c1ccccc1C2=O do in these assays?
DAGLB inhibitor: 1.2; Neddylation inh: -43.0; HGIII-sPLA2 inh: 19.5*; NadD inh: 34.1*; hGIII sPLA2 conf: -7.9; 535nm interf: 6.5*
